Measurements reported in the supplement of paper PMC11634586.
Counter-ions that a name gives are not always drawn.

The molecules below were run on NCI-H1688 (assay: inhibition of cell viability relative to untreated control (fraction); higher = stronger growth inhibition, active = 0.5 or more). Conditions: 30 µM; 24 h.
Procedure, shortened: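 NCI-H1688 small cell lung cancer cells were seeded at 3 × 10^3 cells/well in 96-well plates and treated 24 h later with a natural compound library (TargetMol) at 30 µM for 24 h, at 37°C with 5% CO2. Viability was read in triplicate with Cell Counting Kit-8 as absorbance at 450 nm. Inhibition of cell viability is expressed as a fraction, derived from viability normalised to the untreated control.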

With `O=C(O)[C@H]1O[C@@H](Oc2cc3oc(-c4ccc(O)cc4)cc(=O)c3c(O)c2O)[C@H](O)[C@@H](O)[C@@H]1O` [Breviscapin] as the molecule, how does the “inhibition of cell viability” value read?
Its value is 0.262 (inactive).

Which “inhibition of cell viability” value does the source give for `C/C1=C2N=C(/C=C3N=C(/C(C)=C4\[N-]C(C(CC(N)=O)C4(C)CCC(=O)NCC(C)OP(=O)([O-])OC4C(CO)OC(n5cnc6cc(C)c(C)cc65)C4O)C4(C)N=C1C(CCC(N)=O)C4(C)CC(N)=O)C(CCC(N)=O)C\3(C)C)C(CCC(N)=O)C/2(C)CC(N)=O.[CH3-].[Co+3]` (stereo not given) [Methylcobalamin] here?
Its value is 0.0835 (inactive).

How did the “inhibition of cell viability” value turn out when `CC1(C)CCC[C@]2(C)[C@H]3CC(=O)O[C@]3(C)CC[C@@H]12` [Sclareolide] was run?
The value was 0.206 (inactive).

Which “inhibition of cell viability” value does the source give for `CC(C)[C@H](NC(=O)[C@H](CC(=O)O)NC(=O)[C@H](CCCCN)NC(=O)[C@@H](N)CCCN=C(N)N)C(=O)N[C@@H](Cc1ccc(O)cc1)C(=O)O` [Thymopentin] here?
The value was 0.0248 (inactive).

How did the “inhibition of cell viability” value turn out when `CC1(C)C(O[C@@H]2OC[C@@H](O)[C@H](O)[C@H]2O)CC[C@]23CC24CC[C@]2(C)[C@@H]([C@@]5(C)CC[C@@H](C(C)(C)O)O5)[C@H](O)C[C@@]2(C)C4C[C@@H](O[C@@H]2O[C@H](CO)[C@@H](O)[C@H](O)[C@H]2O)C13` (stereo not given in full) [Astragaloside IV] was run?
The value was -0.0383 (inactive).

With `C=CCc1ccc(O)c(OC)c1` [Eugenol] as the molecule, how does the “inhibition of cell viability” value read?
The value was -0.184 (inactive).

How did the “inhibition of cell viability” value turn out when `NCCCS(=O)(=O)O` [Homotaurine] was run?
The value was 0.357 (inactive).

Which “inhibition of cell viability” value does the source give for `OC[C@H]1O[C@@H](O[C@@H]2[C@@H](CO)OC(O)(CO)[C@H]2O)[C@H](O)[C@@H](O)[C@H]1O` (mixture of isomers) [Lactulose] here?
Its value is 0.135 (inactive).

How did the “inhibition of cell viability” value turn out when `CC(C)=CCC[C@](C)(O[C@@H]1O[C@H](CO)[C@@H](O)[C@H](O)[C@H]1O)[C@H]1CC[C@]2(C)[C@@H]1[C@H](O)C[C@@H]1[C@@]3(C)CC[C@H](O)C(C)(C)[C@@H]3[C@@H](O[C@@H]3O[C@H](CO)[C@@H](O)[C@H](O)[C@H]3O)C[C@]12C` [Ginsenoside Rg1] was run?
The value was -0.0362 (inactive).

For `O=c1c2cc(O)c(O)cc2oc2cc(O)c([C@@H]3O[C@H](CO)[C@@H](O)[C@H](O)[C@H]3O)c(O)c12` [Mangiferin], which “inhibition of cell viability” value is on record?
Its value is -0.186 (inactive).

For `C=C(C)[C@@H]1CC=C(CO)CC1` [Perillyl alcohol], which “inhibition of cell viability” value is on record?
The value was 0.195 (inactive).

`C=C[C@H]1[C@H](O[C@@H]2O[C@H](CO)[C@@H](O)[C@H](O)[C@H]2O)OC=C2C(=O)OCC[C@]21O` [Swertiamarin] was tested. Which “inhibition of cell viability” value did it give?
The value was -0.0605 (inactive).

For `O=C(O)/C=C/c1ccc(O)c(O)c1` [Caffeic Acid], which “inhibition of cell viability” value is on record?
Its value is -0.0219 (inactive).

`CC1(C)[C@@H](O)CC[C@]2(C)[C@H]3C(=O)C=C4[C@@H]5C[C@@](C)(C(=O)O)CC[C@]5(C)CC[C@@]4(C)[C@]3(C)CC[C@@H]12` [Enoxolone] was tested. Which “inhibition of cell viability” value did it give?
The value was -0.0418 (inactive).

`N[C@@H](Cc1c[nH]c2ccc(O)cc12)C(=O)O` [5-hydroxytryptophan (5-HTP)] was tested. Which “inhibition of cell viability” value did it give?
Its value is -0.0946 (inactive).

With `COC(=O)CC[C@@H](C)[C@H]1CC[C@H]2[C@@H]3[C@H](O)C[C@@H]4C[C@H](O)CC[C@]4(C)[C@H]3C[C@H](O)[C@]12C` [Methyl Cholate] as the molecule, how does the “inhibition of cell viability” value read?
The value was 0.013 (inactive).

How did the “inhibition of cell viability” value turn out when `Cc1c(C)c2c(c(C)c1O)CC[C@@](C)(CCC[C@H](C)CCC[C@H](C)CCCC(C)C)O2` [Vitamin E] was run?
Its value is -0.243 (inactive).

Which “inhibition of cell viability” value does the source give for `CNC[C@@H](O)c1ccc(O)c(O)c1` [L-Adrenaline] here?
The value was 0.0228 (inactive).

Which “inhibition of cell viability” value does the source give for `C[C@@H]1O[C@@H](O[C@H]2[C@H](O[C@H]3CC[C@@]4(C)[C@@H](CC[C@]5(C)[C@@H]4CC=C4[C@@H]6CC(C)(C)CC[C@]6(C(=O)O[C@@H]6O[C@H](CO[C@@H]7O[C@H](CO)[C@@H](O[C@@H]8O[C@@H](C)[C@H](O)[C@@H](O)[C@H]8O)[C@H](O)[C@H]7O)[C@@H](O)[C@H](O)[C@H]6O)CC[C@]45C)[C@]3(C)CO)OC[C@H](O)[C@@H]2O)[C@H](O)[C@H](O)[C@H]1O` [Hederacoside C] here?
Its value is 0.239 (inactive).

`CC[C@]1(O)C[C@@H]2CN(CCc3c([nH]c4ccccc34)[C@@](C(=O)OC)(c3cc4c(cc3OC)N(C)[C@H]3[C@@](O)(C(=O)OC)[C@H](OC(C)=O)[C@]5(CC)C=CCN6CC[C@]43[C@@H]65)C2)C1` [Vinblastine sulfate] was tested. Which “inhibition of cell viability” value did it give?
The value was 0.764 (active).
